AMA1 RON2 block = AMA1-RON2 (P. falciparum) interaction inhibition. hit rate 0.2% among 360,000. AlphaScreen AMA1-biotinylated RON2 peptide binding. Potency, µM (top dose mostly 58.2 µM), actives largely listed as inhibitors. AID 720542; also: nearly all actives have a fitted effect of over 45% in size
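AMA1 (3D7) with his tag at 25 nM final met compounds first, then biotinylated RON2 peptide at 25 nM; detection used donor plus acceptor beads, 10 µg/mL apiece, read by AlphaScreen after 30 min at room temperature.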
Cycloheximide cs = affects cycloheximide protein synthesis inhibition readout, counter-screen; max response, %; hit rate 12% among 300,000; AID 2314; cell reporter, cycloheximide protein synthesis inhibition counterscreen; in the data active = max response mostly above about 13%, no sharp cut-off; inactive = mostly below about 14%; also: read at 38.3 µM for the half of the compounds with a filed dose
SARS PLP yeast = inhibitors of SARS-CoV papain-like protease in yeast | S. cerevisiae expressing SARS-CoV PLpro, growth rescue | Potency, µM (series often up to 32.9 µM), actives largely listed as activators | hit rate 0.19% among 330,000 | AID 485353; calls by dose curve; also: nearly all actives have a fitted effect of over 55% in size
Shiga inhibitor = inhibitors of Shiga toxin in Vero cells; Vero cells, Shiga toxin protein synthesis inhibition reporter; inhibition, % at 38.7 µM; hit rate 9.2% among 290,000; AID 2315; in the data active = inhibition mostly above about 28%, no sharp cut-off; inactive = mostly below about 43%
Pf growth 48h = P. falciparum growth inhibition at 48 hours (one generation) | P. falciparum luciferase growth in erythrocytes, 48 h | Potency, µM (top dose mostly 28.7 µM), hits mostly inhibitors | hit rate 5.9% among 310,000
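Here the parasites carry a stable luciferase gene and grow inside erythrocytes in Albumax-based RPMI medium with compound for one erythrocytic cycle. Activity is scored as loss of luminescent signal.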
Pf growth 96h = P. falciparum growth inhibition at 96 hours; hit rate 6.9% among 320,000; P. falciparum luciferase reporter growth, 96 h; Potency, µM (titrated, usually from 28.7 µM), hits mostly inhibitors; AID 504834
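Cell-based qHTS: luciferase-tagged P. falciparum in erythrocytes (2% hematocrit, 0.05% parasitemia final) incubated with compounds for 96 hours, 37 C, 5% CO2; luciferase detection reagent then added and luminescence measured.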
A number is an active result; . = inactive; ? = inconclusive; / = not tested or not shown; [ ] = another dose, or the depositor's remark. An excerpt weighted towards active compounds, which were near 19% of everything screened. Unless noted, calls follow the shape of the dose curve; as a rule, active = well fitted curve in the direction sought with a large enough effect; inconclusive = small, poorly fitted or top-dose-only effect, or another doubt; inactive = no such curve, though single readings can be large; an effect the other way counts as inactive or inconclusive.

SMILES	AMA1 RON2 block	Cycloheximide cs	SARS PLP yeast	Shiga inhibitor	Pf growth 48h	Pf growth 96h
Cc1cc(C(=O)Nc2cccc3c2O[C@@H](CN(C)S(C)(=O)=O)[C@H](C)CN([C@@H](C)CO)C3=O)n(C)n1	.	/	.	/	/	/
Cc1ccc(NC(=O)CN2CCN(C(=O)c3ccco3)CC2)cc1S(=O)(=O)N(C)C	.[11.6 µM]	/	/	/	/	/
CCc1nnc(NC(=O)c2cc(-c3ccccc3)nn2-c2ccccc2)s1	.	.	.	.	.	.
Cc1cc(C)n(-c2ccc(C(=O)NC3=NCCS3)cc2)n1	.	41.3	.	92.4	.	.
CC(C)S(=O)(=O)NC(=O)C1(C)CCN1C(=O)Cc1ccccc1Cl (stereo not drawn)	.	/	/	/	/	/
CC1CCCCN1CCNC(=O)c1cc2c(-c3ccccc3F)nn(C)c2s1 (stereo not drawn)	.	.	.	.	/	.
O=C(/C=C\c1ccccc1)Oc1cccc2cccnc12	.	21	.	.	?	5.9µM
CC(c1ccccn1)N(C)C(=O)c1ccc2nc(Cc3ccccc3F)oc2c1 (stereo not drawn)	.	53	.	72	.	.
Cc1ncoc1C(=O)Nc1ccc2c(c1)OCCO2	.	47	.	77	.	.
CCc1noc(C)c1C(=O)OCC(=O)NC(C)c1ccccc1 (stereo not drawn)	.	/	.	/	.	.
Cc1ccc(NC(=O)c2ccc3nsnc3c2)c(C)c1	.	30	.	35	.	?
Cc1ccc(S(=O)(=O)Nc2cccc(-c3ccc(N4CCCCCC4)nn3)c2)c(C)c1	.	42	.	88	.	?
Cc1cccc(C(=O)NCC(=O)OCC(=O)N2CCc3ccccc32)c1	.	.	.	.	.	.
Cc1ccc2cc(C#N)c(SCC(=O)N3CCCC3)nc2c1	.	22	.	.	.	.
O=C(NCC1(N2CCCCC2)CCCCC1)c1cccc(S(=O)(=O)Nc2ccc(F)cc2)c1	.	/	.	/	8.28µM	?
COc1ccc(CCNC(=O)CCCCCn2c(SCC(N)=O)nc3cc4c(cc3c2=O)OCO4)cc1OC	.	.	.	.	.	?
CCCN1CCC(CCOc2ccccc2)(C(=O)OCC)CC1	.	.	.	.	.	?
COc1ccccc1N1CCN(C(=O)c2cc(-c3ccc(F)cc3)[nH]c2C)CC1	.	.	.	.	13µM	.
C[n+]1ccccc1/C=C/c1ccc(C#N)cc1	.	.	.	/	.	?
COCc1cc(C)n(CC(=O)Nc2cc(C)cc(C)c2)c(=O)c1C#N	.	.	.	.	.	.
O=C(CSC1=NS(=O)(=O)c2cc(F)ccc2N1)NCc1ccccc1Cl	.	/	.	/	.	.
Cc1ccc(C(=O)N2CCN(C3c4cccc5cccc(c45)C3NS(=O)(=O)c3ccccc3)CC2)cc1 (stereo not drawn)	.	.	.	.	2.1µM	?
O=S(=O)(/C=C/c1cccc(Br)c1)N1CCOCC1	.	.	.	.	.	.
Cc1ccc2c(c1)[nH]c1c(N3CCN(Cc4ccccc4)CC3)ncnc12	.	.	.	.	0.52µM	?
CCN(CC)CC(=O)Nc1ccc([N+](=O)[O-])cc1	.	.	.	.	.	.
SMILES	AMA1 RON2 block	Cycloheximide cs	SARS PLP yeast	Shiga inhibitor	Pf growth 48h	Pf growth 96h
CC1(C)CC(=O)C2=C(C1)O[C@@]1(CCCCN3C(=O)c4ccccc4C3=O)Cc3ccccc3C2O1	/	.	.[6.58 µM]	.	1.7µM	1.7µM
O=[N+]([O-])c1ccccc1Oc1ccc(S(=O)(=O)N2CCOCC2)cc1	.	/	.	/	?	?
N#Cc1c(NC(=O)c2ccc([N+](=O)[O-])o2)sc2c1CCC2	.	28	.	97	.	.
COC(=O)Cc1nc(NC(=O)c2cccs2)sc1C	.	35.4	.	54.4	.	.
O=Cc1ccc(C(=O)OCC(=O)N2CCCC2)cc1	.	.	.	.	.	.
C#CCOCCOCCOCCNc1nc(N2CCN(C(=O)[C@H]([C@@H](C)CC)n3cc(CCCCN)nn3)CC2)nc(N2CCN(C(=O)[C@H]([C@@H](C)CC)n3cc(CCCN=C(N)N)nn3)CC2)n1	.	/	.	/	?	7.38µM
Cn1ncc2c(Nc3ccc(O)cc3)nc(Cl)nc21	.	.	.	.	.	.
O=S1(=O)CC(N2CC=CC2)CN1Cc1ccc(F)cc1 (stereo not drawn)	.	/	/	/	/	/
COCC1CCN(Cc2nc(COc3ccccc3)no2)C1 (stereo not drawn)	.	15	.	31	?	.
Cn1cnnc1SCCOc1ccc(Cl)cc1	.	15.3	.	.	.	.
CN(C(=O)c1cc(-c2ccc3c(c2)OCO3)on1)c1ccccc1	.	33.7	.	95.0	.	.
CCOc1cccc(CN2CCN(CCc3ccccc3)C(CCO)C2)c1O (stereo not drawn)	.	.	.	.	?	.
FC(F)(Cl)c1nnc2ccc(Cl)nn12	.	.	.	.	?	.[5.75 µM]
CCOC(=O)C1(CC2CCCCO2)CCN(C(=O)Nc2ccc(C(=O)OC)cc2)CC1 (stereo not drawn)	.	.	.	.	?	.
CCN(Cc1nc2cc(Cl)ccc2c(=O)[nH]1)C(=O)c1cccc(OCc2c(C)noc2C)c1	.	/	.	/	?	.
COc1ccc(CCN(C)C(=O)c2cnc(C)cn2)cc1OC	.	.	.	.	.	.
COc1ccc(OCCSc2ncnc3nc[nH]c23)cc1	.	37.0	.	.	/	?
CC1CCN(S(=O)(=O)c2cccc(C(=O)Nc3ccccc3)c2)CC1	.	.	.	.	?	2.6µM
Cc1cccc(CN2CCN(C(=O)Cc3ccccc3)CC2)c1	.	.	.	.	?	?
COc1ccc(C2c3ccc(O)cc3Oc3ncn(CCCO)c(=N)c32)cc1 (stereo not drawn)	.	.	.	.	?	?
COC(=O)c1ccc(NC(=S)NN2CCCCC2c2cccnc2)cc1 (stereo not drawn)	.	14	.	.	.	.
COc1ccc(C(C(=O)NC2CCCCC2)N(C(=O)CCl)c2ccc(C)cc2)cc1 (stereo not drawn)	.	.	.	.	.	.
COc1ccccc1-c1cc2ccccc2[nH]1	.	38	.	69	.	.
CCc1cc2c(=O)c(-c3cscn3)coc2c(CN(C)C)c1O	.	.	.	.	12µM	?
O=S(=O)(c1ccc(Cl)c(NC(=S)N/N=C/c2ccc(O)cc2)c1)N1CCOCC1	.	18	.	.	.	3.3µM
Cn1c(SCc2nc3ccccc3s2)nnc1-c1cccs1	.	60	?	66	.	/
O=Cc1cn(CCOc2ccccc2)c2ccccc12	.	.	.	.	.	.

Assay outcomes: PubChem BioAssay, National Center for Advancing Translational Sciences (NCATS)
